Laboratory results published in PubChem BioAssay AID1159580 (chemical genetic matrix, 2015).
Several values for one entry are separate records, joined by “and”; a condition that tells them apart may be missing. Equal values may be shown once. The whole screen tested about 5,500 compounds, of which about 2,000 (36%) were called active. Roughly 18% stayed inconclusive and do not appear here. Cut-off read from the data, not from the text of the source: active = normalized growth mostly below about 0.91 (no sharp cut-off); inconclusive = no clear call, values can overlap the other calls; inactive = mostly above about 0.92. This is one part of the list.

Experiment: chemical genetic growth profiling, strain panel (AID 1159580);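 note: tested at 20 µM; growth read once vehicle control cultures reached saturation at 30 °C; 1 = growth at the plate median or of vehicle wells; lower values mean less growth of the strain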
Conditions: growth OD

Measured: normalized growth

NC1(C(=O)O)CC1
inactive: S. cerevisiae deletion strains, locus YJR075W, strain HOC1, active compounds read low 0.985 | S. cerevisiae deletion strains, locus YKL009W, strain mrt4, active compounds read low 1.03 | S. cerevisiae deletion strains, locus YKL068W, active compounds read low 1.01 | S. cerevisiae deletion strains, locus YKL085W, strain MDH1 (second series), active compounds read low 1.04 | S. cerevisiae deletion strains, locus YKL085W, strain MDH1, active compounds read low 1.04 | S. cerevisiae deletion strains, locus YKL160W, strain elf1, active compounds read low 1.04 | S. cerevisiae deletion strains, locus YKL190W, strain CNB1, active compounds read low 1.01 | S. cerevisiae deletion strains, locus YKR001C, strain vps1, active compounds read low 1.03 | S. cerevisiae deletion strains, locus YKR026C, strain gcn3, active compounds read low 1.03 | S. cerevisiae deletion strains, locus YKR091W, strain srl3, active compounds read low 1.03 | S. cerevisiae deletion strains, locus YLL001W, strain dnm1, active compounds read low 1.01 | S. cerevisiae deletion strains, locus YLL026W, active compounds read low 1.03 | S. cerevisiae deletion strains, locus YLL041C, strain sdh2, active compounds read low 1.02 | S. cerevisiae deletion strains, locus YLR027C, strain aat2, active compounds read low 1.02 | S. cerevisiae deletion strains, locus YLR039C, strain RIC1, active compounds read low 1.04 | S. cerevisiae deletion strains, locus YLR058C, strain SHM2, active compounds read low 1.01 | S. cerevisiae deletion strains, locus YLR102C, strain apc9, active compounds read low 1.01 | S. cerevisiae deletion strains, locus YLR113W, strain HOG1, active compounds read low 1.04 | S. cerevisiae deletion strains, locus YLR221C, strain rsa3, active compounds read low 1 | S. cerevisiae deletion strains, locus YLR258W, strain gsy2, active compounds read low 1.04 | S. cerevisiae deletion strains, locus YLR262C, strain YPT6 (second series), active compounds read low 1.03 | S. cerevisiae deletion strains, locus YLR262C, strain YPT6, active compounds read low 1.03 | S. cerevisiae deletion strains, locus YLR268W, strain sec22, active compounds read low 1.02 | S. cerevisiae deletion strains, locus YLR320W, strain mms22, active compounds read low 1.01 | S. cerevisiae deletion strains, locus YLR330W, strain CHS5, active compounds read low 1.01 | S. cerevisiae deletion strains, locus YLR342W, strain FKS1 (second series), active compounds read low 1.04 | S. cerevisiae deletion strains, locus YLR342W, strain FKS1, active compounds read low 1.03 | S. cerevisiae deletion strains, locus YLR357W, strain rsc2, active compounds read low 1.02 | S. cerevisiae deletion strains, locus YLR370C, strain arc18, active compounds read low 1.05 | S. cerevisiae deletion strains, locus YLR371W, strain rom2, active compounds read low 1.01 | S. cerevisiae deletion strains, locus YLR384C, strain iki3, active compounds read low 1.01 | S. cerevisiae deletion strains, locus YLR418C, strain cdc73, active compounds read low 1 | S. cerevisiae deletion strains, locus YML016C, strain PPZ1, active compounds read low 1.01 | S. cerevisiae deletion strains, locus YML032C, strain rad52, active compounds read low 1.04 | S. cerevisiae deletion strains, locus YML120C, strain ndi1, active compounds read low 1.01 | S. cerevisiae deletion strains, locus YML124C, strain tub3, active compounds read low 1.02 | S. cerevisiae deletion strains, locus YMR058W, strain fet3, active compounds read low 1.03 | S. cerevisiae deletion strains, locus YMR078C, strain ctf18, active compounds read low 1.03 | S. cerevisiae deletion strains, locus YMR125W, strain sto1, active compounds read low 1.03 | S. cerevisiae deletion strains, locus YMR129W, active compounds read low 1.02 | S. cerevisiae deletion strains, locus YMR205C, strain PFK2, active compounds read low 1.03 | S. cerevisiae deletion strains, locus YMR223W, strain ubp8, active compounds read low 1.03 | S. cerevisiae deletion strains, locus YMR231W, strain pep5, active compounds read low 1.03 | S. cerevisiae deletion strains, locus YMR263W, strain SAP30, active compounds read low 1.02 and 1 | S. cerevisiae deletion strains, locus YMR307W, strain GAS1, active compounds read low 0.989 | S. cerevisiae deletion strains, locus YNL067W, strain RPL9B, active compounds read low 1.02 | S. cerevisiae deletion strains, locus YNL071W, strain lat1, active compounds read low 1.03 | S. cerevisiae deletion strains, locus YNL128W, strain TEP1, active compounds read low 1.01 | S. cerevisiae deletion strains, locus YNL153C, strain GIM3, active compounds read low 1.02 and 0.995 | S. cerevisiae deletion strains, locus YNL175C, strain NOP13, active compounds read low 0.965 | S. cerevisiae deletion strains, locus YNL183C, strain NPR1, active compounds read low 0.964 | S. cerevisiae deletion strains, locus YNL197C, strain WHI3, active compounds read low 0.965 | S. cerevisiae deletion strains, locus YNL209W, strain ssb2, active compounds read low 1.04 | S. cerevisiae deletion strains, locus YNL224C, strain SQS1, active compounds read low 1.01 | S. cerevisiae deletion strains, locus YNL233W, strain BNI4, active compounds read low 1 | S. cerevisiae deletion strains, locus YNL248C, strain rpa49, active compounds read low 1.06 | S. cerevisiae deletion strains, locus YNL250W, strain rad50, active compounds read low 1.03 | S. cerevisiae deletion strains, locus YNL271C, strain bni1, active compounds read low 1.03 | S. cerevisiae deletion strains, locus YNL298W, strain CLA4, active compounds read low 1.03 | S. cerevisiae deletion strains, locus YNL307C, strain MCK1, active compounds read low 1.04 | S. cerevisiae deletion strains, locus YNL322C, strain KRE1 (second series), active compounds read low 1.02 | S. cerevisiae deletion strains, locus YNL322C, strain KRE1, active compounds read low 1.01 | S. cerevisiae deletion strains, locus YNR049C, strain mso1, active compounds read low 1.01 | S. cerevisiae deletion strains, locus YNR052C, strain pop2, active compounds read low 1.01 | S. cerevisiae deletion strains, locus YOL006C, strain TOP1, active compounds read low 1.05 | S. cerevisiae deletion strains, locus YOL012C, strain htz1 0.791 | S. cerevisiae deletion strains, locus YOL147C, strain pex11, active compounds read low 1 | S. cerevisiae deletion strains, locus YOR001W, strain rrp6, active compounds read low 1.01 | S. cerevisiae deletion strains, locus YOR061W, strain CKA2, active compounds read low 1.01 | S. cerevisiae deletion strains, locus YOR069W, strain VPS5, active compounds read low 1 | S. cerevisiae deletion strains, locus YOR070C, strain gyp1, active compounds read low 1.02 | S. cerevisiae deletion strains, locus YOR080W, strain dia2, active compounds read low 1.02 | S. cerevisiae deletion strains, locus YOR083W, strain WHI5 (second series), active compounds read low 0.956 | S. cerevisiae deletion strains, locus YOR083W, strain WHI5, active compounds read low 1.04 | S. cerevisiae deletion strains, locus YOR106W, strain vam3, active compounds read low 1.04 | S. cerevisiae deletion strains, locus YOR136W, strain idh2, active compounds read low 1.02 | S. cerevisiae deletion strains, locus YOR144C, strain elg1, active compounds read low 1.02 | S. cerevisiae deletion strains, locus YOR184W, strain ser1, active compounds read low 1.05 | S. cerevisiae deletion strains, locus YOR231W, strain MKK1, active compounds read low 1.03 | S. cerevisiae deletion strains, locus YOR265W, strain rbl2, active compounds read low 1.03 | S. cerevisiae deletion strains, locus YOR270C, strain vph1, active compounds read low 1.1 | S. cerevisiae deletion strains, locus YOR290C, strain snf2, active compounds read low 1.06 | S. cerevisiae deletion strains, locus YOR316C, strain cot1, active compounds read low 1.01 | S. cerevisiae deletion strains, locus YPL051W, strain arl3, active compounds read low 1.04 | S. cerevisiae deletion strains, locus YPL055C, strain LGE1, active compounds read low 1 | S. cerevisiae deletion strains, locus YPL078C, strain atp4, active compounds read low 1.05 | S. cerevisiae deletion strains, locus YPL106C, strain sse1, active compounds read low 1.03 | S. cerevisiae deletion strains, locus YPL240C, strain hsp82, active compounds read low 1.02 | S. cerevisiae deletion strains, locus YPL241C, strain CIN2, active compounds read low 0.999 and 0.995 | S. cerevisiae deletion strains, locus YPL256C, strain CLN2, active compounds read low 1 | S. cerevisiae deletion strains, locus YPR119W, strain clb2, active compounds read low 1 | S. cerevisiae deletion strains, locus YPR141C, strain kar3, active compounds read low 1.02 | S. cerevisiae deletion strains, locus YPR163C, strain tif3, active compounds read low 1.03 | S. cerevisiae deletion strains, locus YPR167C, strain met16, active compounds read low 1.02 | S. cerevisiae deletion strains, strain wtn01, active compounds read low 1.02 | S. cerevisiae strains, strain wild type, active compounds read low 1.01
